These results are taken from the supplement of paper PMC8728848.

Test in all cases: glycan array binding signal (z-score within array); higher = stronger binding
Holding throughout (settings): glycan notation: IUPAC condensed, linker removed

In experiment [1] the target is Fuc(a1-2)Gal(b1-3)GlcNAc6S. A digest of the protocol:
(§1)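 Negative Z-scores can be read as non-binding. The Z-score is calculated within each array and then averaged across arrays of one protein sequence at different concentrations or buffers and across linkers. Arrays, 3228 in all, were curated from the Consortium for Functional Glycomics database and kept only where the protein sequence was available.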

Experiment [2] addresses Fuc(a1-2)Gal(b1-3)[Fuc(a1-4)]GlcNAc(b1-2)Man(a1-3)[Fuc(a1-2)Gal(b1-3)[Fuc(a1-4)]GlcNAc(b1-2)Man(a1-3)]Man(b1-4)GlcNAc(b1-4)GlcNAc. The method, boiled down:
as §1

The target of experiment [3] is Fuc(a1-2)Gal(b1-4)[Fuc(a1-3)]GlcNAc(b1-3)GalNAc. The method, boiled down:
as §1

The target in experiment [4] is Fuc(a1-2)[Gal(a1-3)]Gal(b1-3)GlcNAc(b1-2)Man(a1-3)[Fuc(a1-2)[Gal(a1-3)]Gal(b1-3)GlcNAc(b1-2)Man(a1-6)]Man(b1-4)GlcNAc(b1-4)[Fuc(a1-6)]GlcNAc. A digest of the protocol: as §1
Experiment [5] deals with Fuc(a1-2)[Gal(a1-3)]Gal(b1-4)GlcNAc. A digest of the protocol:
as §1

Experiment [6] addresses Fuc(a1-2)[GalNAc(a1-3)]Gal(b1-3)GlcNAc(b1-2)Man(a1-3)[Fuc(a1-2)[GalNAc(a1-3)]Gal(b1-3)GlcNAc(b1-2)Man(a1-6)]Man(b1-4)GlcNAc(b1-4)[Fuc(a1-6)]GlcNAc. A digest of the protocol: as §1
Experiment [7] deals with Fuc(a1-2)[GalNAc(a1-3)]Gal(b1-4)GlcNAc(b1-2)Man(a1-3)[Fuc(a1-2)[GalNAc(a1-3)]Gal(b1-4)GlcNAc(b1-2)Man(a1-6)]Man(b1-4)GlcNAc(b1-4)GlcNAc. A digest of the protocol: as §1
The target of experiment [8] is Fuc(a1-2)[GalNAc(a1-3)]Gal(b1-4)[Fuc(a1-3)]GlcNAc. The method, boiled down:
as §1

In experiment [9] the target is Fuc(a1-3)[Gal(b1-4)]GlcNAc(b1-2)Man. The method, boiled down: as §1
The target in experiment [10] is Fuc(a1-3)[Gal(b1-4)]GlcNAc(b1-6)[Gal(b1-3)GlcNAc(b1-3)]Gal(b1-4)Glc. A digest of the protocol:
as §1

In experiment [11] the target is Gal(a1-3)Gal(b1-3)GlcNAc(b1-2)Man(a1-3)[Gal(a1-3)Gal(b1-3)GlcNAc(b1-2)Man(a1-6)]Man(b1-4)GlcNAc(b1-4)GlcNAc. A digest of the protocol: as §1
Experiment [12] has as its target Gal(b1-3)GlcNAc(b1-2)Man(a1-3)[Gal(b1-3)GlcNAc(b1-2)Man(a1-6)]Man(b1-4)GlcNAc(b1-4)[Fuc(a1-6)]GlcNAc. The method, boiled down:
as §1

In experiment [13] the target is Gal(b1-3)GlcNAc(b1-3)Gal(b1-4)GlcNAc(b1-2)Man(a1-3)[Gal(b1-3)GlcNAc(b1-3)Gal(b1-4)GlcNAc(b1-2)Man(a1-6)]Man(b1-4)GlcNAc(b1-4)GlcNAc. The method, boiled down:
as §1

Experiment [14] concerns the target Gal(b1-3)GlcNAc(b1-6)[Gal(b1-3)]GalNAc. The method, boiled down:
as §1

Experiment [15] concerns the target Gal(b1-3)[Neu5Ac(a2-6)]GalNAc. A digest of the protocol: as §1
A further experiment addresses Gal(b1-4)Glc6S. A digest of the protocol: as §1
Experiment [16] has as its target Gal(b1-4)GlcNAc(b1-2)[Gal(b1-4)GlcNAc(b1-4)]Man(a1-3)[Gal(b1-4)GlcNAc(b1-2)[Gal(b1-4)GlcNAc(b1-6)]Man(a1-6)]Man(b1-4)GlcNAc(b1-4)GlcNAc. A digest of the protocol:
as §1

Experiment [17] addresses Gal(b1-4)GlcNAc(b1-2)[Gal(b1-4)GlcNAc(b1-6)]Man(a1-6)[Gal(b1-4)GlcNAc(b1-2)Man(a1-3)]Man(b1-4)GlcNAc(b1-4)[Fuc(a1-6)]GlcNAc. A digest of the protocol:
as §1

The target in experiment [18] is Gal(b1-4)GlcNAc(b1-3)Gal(b1-4)GlcNAc(b1-2)Man(a1-3)[Gal(b1-4)GlcNAc(b1-3)Gal(b1-4)GlcNAc(b1-2)Man(a1-6)]Man(b1-4)GlcNAc(b1-4)GlcNAc. A digest of the protocol:
as §1

In experiment [19] the target is Gal(b1-4)GlcNAc(b1-3)Gal(b1-4)GlcNAc(b1-3)Gal(b1-4)GlcNAc(b1-2)Man(a1-3)[Gal(b1-4)GlcNAc(b1-3)Gal(b1-4)GlcNAc(b1-3)Gal(b1-4)GlcNAc(b1-2)Man(a1-6)]Man(b1-4)GlcNAc(b1-4)GlcNAc. A digest of the protocol:
as §1

For experiment [20], the target named is Gal(b1-4)GlcNAc(b1-3)Gal(b1-4)GlcNAc(b1-3)Gal(b1-4)GlcNAc(b1-2)Man(a1-3)[Gal(b1-4)GlcNAc(b1-3)Gal(b1-4)GlcNAc(b1-3)Gal(b1-4)GlcNAc(b1-2)Man(a1-6)]Man(b1-4)GlcNAc(b1-4)[Fuc(a1-6)]GlcNAc. A digest of the protocol:
as §1

The target of experiment [21] is Gal(b1-4)GlcNAc(b1-3)Gal(b1-4)GlcNAc(b1-3)Gal(b1-4)GlcNAc(b1-3)Gal(b1-4)GlcNAc(b1-2)Man(a1-3)[Gal(b1-4)GlcNAc(b1-3)Gal(b1-4)GlcNAc(b1-3)Gal(b1-4)GlcNAc(b1-3)Gal(b1-4)GlcNAc(b1-2)Man(a1-6)]Man(b1-4)GlcNAc(b1-4)[Fuc(a1-6)]GlcNAc. The method, boiled down: as §1
Experiment [22] addresses Gal(b1-4)GlcNAc(b1-3)Gal(b1-4)GlcNAc(b1-3)Gal(b1-4)GlcNAc(b1-3)Gal(b1-4)GlcNAc(b1-3)Gal(b1-4)GlcNAc(b1-2)Man(a1-3)[Gal(b1-4)GlcNAc(b1-3)Gal(b1-4)GlcNAc(b1-3)Gal(b1-4)GlcNAc(b1-3)Gal(b1-4)GlcNAc(b1-3)Gal(b1-4)GlcNAc(b1-2)Man(a1-6)]Man(b1-4)GlcNAc(b1-4)[Fuc(a1-6)]GlcNAc. The method, boiled down:
as §1

For experiment [23], the target named is Gal(b1-4)GlcNAc(b1-3)Gal(b1-4)GlcNAc(b1-3)[Gal(b1-4)GlcNAc(b1-3)Gal(b1-4)GlcNAc(b1-6)]GalNAc. A digest of the protocol: as §1

The sample as a whole holds a higher share of the strongest signals than the screen did.

B1: rCnSL-proB (Clitocybe nebularis) (protein)
chain: PTFSPIFALLAFLPFGTLASLLPQTQLVFRINPNLPGPNDVFVGYRGTNNVVGAIYERDGIKDTPMNNGADAELGPGSYITDDLFTAQIFASGSAGNNPGTTATVCKIYADGVQWRGAPKGYLPVLYFGNGQAAEQTRQTYLQGLDIPGTAIRFANLAKTPNQGPTAPRQMVVPSGGLQTLLKASCFPANHAALPQVLSYFNVRAALPPGWNIRTGPEFPNWTN
Take B1: the “glycan array binding signal (z-score)” value was -0.282 in experiment [1]; 3.69 in experiment [2]; 0.251 in experiment [3]; 0.259 in experiment [4]; -0.77 in experiment [5]; 3.9 in experiment [6]. The “glycan array binding signal (z-score)” value was -0.08 in experiment [7]; -0.654 in experiment [8]; -0.565 in [9]; -0.826 in [10]; -0.093 in experiment [11]; -0.42 in [12]. Besides, the “glycan array binding signal (z-score)” value was 3.58 in experiment [13]; -0.511 in experiment [14]; 0.089 in [15]; -0.06 with Gal(b1-4)Glc6S; 3.51 in [16]; 4.49 in [17]. In addition, the “glycan array binding signal (z-score)” value in experiment [18] came out at 6.35; in experiment [19], 4.18; in experiment [20], 1.76; in experiment [21] it was 2.28; in [22] it was 0.375; in experiment [23], 4.08.
